# Results from PubChem BioAssay (NCI).
# The panel holds about 83,000 compounds, 20% with a hit somewhere; the sample as a whole holds those more often.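 Values shown are percent growth following 48 h exposure of cells in 96-well plates to a single concentration of compound; below 10 was considered active.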 Unmarked numbers belong to inactive results. Activity calls are given as the source filed them.
# Test system: HOP-92 NSCLC
# Assay: NCI-60 one-dose screen, 48 h (100 = growth as untreated, 0 = no growth, -100 = all killed)
# Settings: 10 µM unless noted
row,SMILES,growth
1,C=CC(=O)Nc1cccc(-c2nc(SC)nc(NCc3ccccc3)c2C#N)c1,48.1%
2,COC(=O)c1ccc2oc(NC(=O)c3ccc(Nc4ccc([N+](=O)[O-])cc4C)c([N+](=O)[O-])c3)nc2c1,101%
3,COc1cc(/C=C/c2cc(/C=C/c3ccc(O)c(OC)c3)n(-c3c(Cl)cccc3Cl)c(=O)n2)ccc1O,78.7%
4,CSc1nc(Nc2cccc(NC(=O)CCl)c2)c(C#N)c(-c2cccc([N+](=O)[O-])c2)n1,40.7%
5,CC(C)(C)N1CCC1CN (stereo unspecified),108%
6,Cc1ccc(NC(=O)/C=C/c2ccccc2)c(C(N)=O)c1,62.9%
7,COc1ccc(-n2nc(C)c3c(Nc4ccc(NC(=O)Nc5cccc(C(F)(F)F)c5)cc4)ncnc32)cc1,-26.4% (active)
8,O=C1OCC2=C1C(c1ccncc1)c1cc3c(cc1N2CCO)OCO3 (stereo unspecified),87.6%
9,C#Cc1cccc(NC(=O)c2ccccc2NC(=O)C=C)c1,92.8% [8.25 µM]
10,CCOc1cc2ncc(C#N)c(Nc3ccc(F)c(Cl)c3)c2cc1NC(=O)CC1CCSS1 (stereo unspecified),-15.3% (active)
11,CN(Cc1cc(Cl)cc(Cl)c1O)Cc1cc(Cl)cc(Cl)c1O,92.5%
12,CC(=O)O[C@H]1[C@@H]2OC(=O)C(CSc3ccccc3)[C@@H]2C[C@H]2O[C@]2(C)CC/C=C(\C)CCC[C@@H]1C (stereo partly specified),-22.4% (active)
13,COc1ccc(/C=N/C2=C(C#N)C(c3ccc(N(C)C)cc3)c3ccc4ccccc4c3O2)cc1 (stereo unspecified),65.4%
14,C[n+]1ccccc1/C=C/c1ccc2cccc(O)c2n1,106%
15,Cc1nn(-c2ccc(F)cc2)c2ncnc(Oc3ccc(NC(=O)Nc4ccc(Cl)c(C(F)(F)F)c4)cc3)c12,104%
16,COc1ccc(C(=O)c2sc3nc(C)cc(C)c3c2N)cc1OC,89.7%
17,C=CC(=O)Nc1cccc(-c2nc(SC)nc(Nc3ccccc3OC)c2C#N)c1,31%
18,Nc1nc2ncc(CCNc3ccc(C(=O)O)cc3)nc2c(=O)[nH]1,97.8%
19,CCCSc1ccc2nc(NC(=O)OC)[nH]c2c1,33.6%

row,SMILES,growth
1,CCCc1cc(=O)n2c(C(=O)Nc3ccc(F)cc3)c(C(=O)Nc3ccc(F)cc3)sc2n1,-36.3% [30 µM] (active)
2,O=C(/C=C/c1ccccc1)c1ccc(O)c(CN2CCN(c3cc4c(cc3F)c(=O)c(C(=O)O)cn4C3CC3)CC2)c1,-5.65% (active)
3,CCOC(=O)c1sc2nc(-c3cccc(OC)c3)nc(N3CCOCC3)c2c1C,80.3%
4,CCCCCCCCCCCCC[N+](C)(C)Cc1ccccc1,-64.3% (active)
5,CCCOc1ccc2nc(NC(=O)OC)[nH]c2c1,37.9%
6,Nc1n[nH]c2ccc([C@@H]3Nc4ccc5cn[nH]c5c4[C@H]4C5CCC(C5)[C@@H]34)cc12 (stereo partly specified),104%
7,O=c1nc2oc3ccc4ccccc4c3cc-2s1,14.2%
8,COC(=O)c1cccc(NC(=O)c2ccc(-c3cccc(N)c3)o2)c1,106%
9,CCOC(=O)c1c(C)oc2ncnc(N3CCN(C(=S)Nc4ccccc4)CC3)c12,83.3%
10,CCCCN(CCCC)CCCn1c(-c2ccccc2)ccc1-c1ccccc1,44.7%
11,CN1CCN(CCCOc2cccc3nc(Nc4ccc(Cl)c(F)c4)ccc23)CC1,30.8%
12,COc1cccc(/C=N/NC(=O)c2ccccc2Nc2ccnc(C(F)(F)F)c2)c1O,29.4%
13,COc1cc2nc(N3CCCC3)nc(NCc3ccccc3)c2cc1OC,61.4%
14,COc1cc2c(cc1-c1c(C)noc1C)ncc1nc(-c3ccccn3)n([C@H](C)COC(F)F)c12,26.7%
15,COc1cccc(-c2nc3sccn3c2-c2ccnc(NCCCNS(=O)(=O)c3c(Cl)cccc3Cl)c2)c1,49.6%
16,N#Cc1c(-c2ccc(Cl)cc2)nc(NN=Cc2ccco2)nc1N1CCOCC1,40.6%
17,O=C(Nc1cccc2[nH]c(C(F)(F)F)nc12)c1ccc(-n2cnnn2)cc1,82.5%
18,CC1CCNC(C)C1 (stereo unspecified),76.3%
19,CCN(CC)c1ccc(-c2cc(-c3cc(OC)c(OC)c(OC)c3)nc(N3CCOCC3)c2C#N)cc1,-1.28% (active)

# Test system: NCI-H522 lung
# Assay: as above
# Settings: 10 µM unless noted
row,SMILES,growth
1,C=CC(=O)Nc1cccc(-c2nc(SC)nc(NCc3ccccc3)c2C#N)c1,31.2%
2,COC(=O)c1ccc2oc(NC(=O)c3ccc(Nc4ccc([N+](=O)[O-])cc4C)c([N+](=O)[O-])c3)nc2c1,94.4%
3,COc1cc(/C=C/c2cc(/C=C/c3ccc(O)c(OC)c3)n(-c3c(Cl)cccc3Cl)c(=O)n2)ccc1O,9.89% (active)
4,CSc1nc(Nc2cccc(NC(=O)CCl)c2)c(C#N)c(-c2cccc([N+](=O)[O-])c2)n1,-55.9% (active)
5,CC(C)(C)N1CCC1CN (stereo unspecified),135%
6,Cc1ccc(NC(=O)/C=C/c2ccccc2)c(C(N)=O)c1,-8.74% (active)
7,COc1ccc(-n2nc(C)c3c(Nc4ccc(NC(=O)Nc5cccc(C(F)(F)F)c5)cc4)ncnc32)cc1,4.21% (active)
8,O=C1OCC2=C1C(c1ccncc1)c1cc3c(cc1N2CCO)OCO3 (stereo unspecified),91.2%
9,C#Cc1cccc(NC(=O)c2ccccc2NC(=O)C=C)c1,80.5% [8.25 µM]
10,CCOc1cc2ncc(C#N)c(Nc3ccc(F)c(Cl)c3)c2cc1NC(=O)CC1CCSS1 (stereo unspecified),-48.6% (active)
11,CN(Cc1cc(Cl)cc(Cl)c1O)Cc1cc(Cl)cc(Cl)c1O,72.2%
12,CC(=O)O[C@H]1[C@@H]2OC(=O)C(CSc3ccccc3)[C@@H]2C[C@H]2O[C@]2(C)CC/C=C(\C)CCC[C@@H]1C (stereo partly specified),-87.2% (active)
13,COc1ccc(/C=N/C2=C(C#N)C(c3ccc(N(C)C)cc3)c3ccc4ccccc4c3O2)cc1 (stereo unspecified),26.1%
14,C[n+]1ccccc1/C=C/c1ccc2cccc(O)c2n1,99.8%
15,Cc1nn(-c2ccc(F)cc2)c2ncnc(Oc3ccc(NC(=O)Nc4ccc(Cl)c(C(F)(F)F)c4)cc3)c12,99.7%
16,COc1ccc(C(=O)c2sc3nc(C)cc(C)c3c2N)cc1OC,-13.1% (active)
17,C=CC(=O)Nc1cccc(-c2nc(SC)nc(Nc3ccccc3OC)c2C#N)c1,39.3%
18,Nc1nc2ncc(CCNc3ccc(C(=O)O)cc3)nc2c(=O)[nH]1,100%
19,CCCSc1ccc2nc(NC(=O)OC)[nH]c2c1,-35.7% (active)

row,SMILES,growth
1,CCCc1cc(=O)n2c(C(=O)Nc3ccc(F)cc3)c(C(=O)Nc3ccc(F)cc3)sc2n1,62.7% [30 µM]
2,O=C(/C=C/c1ccccc1)c1ccc(O)c(CN2CCN(c3cc4c(cc3F)c(=O)c(C(=O)O)cn4C3CC3)CC2)c1,1.49% (active)
3,CCOC(=O)c1sc2nc(-c3cccc(OC)c3)nc(N3CCOCC3)c2c1C,85.8%
4,CCCCCCCCCCCCC[N+](C)(C)Cc1ccccc1,-60.1% (active)
5,CCCOc1ccc2nc(NC(=O)OC)[nH]c2c1,-32.7% (active)
6,Nc1n[nH]c2ccc([C@@H]3Nc4ccc5cn[nH]c5c4[C@H]4C5CCC(C5)[C@@H]34)cc12 (stereo partly specified),27.1%
7,O=c1nc2oc3ccc4ccccc4c3cc-2s1,-3.74% (active)
8,COC(=O)c1cccc(NC(=O)c2ccc(-c3cccc(N)c3)o2)c1,81.8%
9,CCOC(=O)c1c(C)oc2ncnc(N3CCN(C(=S)Nc4ccccc4)CC3)c12,80.9%
10,CCCCN(CCCC)CCCn1c(-c2ccccc2)ccc1-c1ccccc1,58.3%
11,CN1CCN(CCCOc2cccc3nc(Nc4ccc(Cl)c(F)c4)ccc23)CC1,29.8%
12,COc1cccc(/C=N/NC(=O)c2ccccc2Nc2ccnc(C(F)(F)F)c2)c1O,18.6%
13,COc1cc2nc(N3CCCC3)nc(NCc3ccccc3)c2cc1OC,73.1%
14,COc1cc2c(cc1-c1c(C)noc1C)ncc1nc(-c3ccccn3)n([C@H](C)COC(F)F)c12,29.3%
15,COc1cccc(-c2nc3sccn3c2-c2ccnc(NCCCNS(=O)(=O)c3c(Cl)cccc3Cl)c2)c1,60.6%
16,N#Cc1c(-c2ccc(Cl)cc2)nc(NN=Cc2ccco2)nc1N1CCOCC1,62.3%
17,O=C(Nc1cccc2[nH]c(C(F)(F)F)nc12)c1ccc(-n2cnnn2)cc1,57.3%
18,CC1CCNC(C)C1 (stereo unspecified),103%
19,CCN(CC)c1ccc(-c2cc(-c3cc(OC)c(OC)c(OC)c3)nc(N3CCOCC3)c2C#N)cc1,-15.6% (active)
